Laboratory results taken from PubChem BioAssay (NCI).
Compounds without any hit were thinned out: in the full panel of roughly 83,000, 20% have a hit.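 Single-dose data. Exposure time 48 hours. Values below 10 considered active.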 Values without a mark were called inactive. Active and inactive are the calls of the source.

What was measured:
Experiment in all cases: NCI-60 one-dose screen, 48 h (100 = growth as untreated, 0 = no growth, -100 = all killed)
Settings in all cases: 10 µM unless noted
[1] = system: SR leukemia
[2] = system: RPMI-8226 leukemia
[3] = system: OVCAR-8 ovarian
[4] = system: OVCAR-5 ovarian
[5] = system: OVCAR-4 ovarian
[6] = system: IGROV1 ovarian
[7] = system: OVCAR-3 ovarian
[8] = system: HS 578T breast
[9] = system: NCI/ADR-RES ovarian
[10] = system: T-47D breast
[11] = system: MDA-MB-435 melanoma
[12] = system: SW-620 colon
[13] = system: MCF7 breast
[14] = system: HCT-116 colon
[15] = system: HCC-2998 colon
[16] = system: KM12 colon
[17] = system: SK-OV-3 ovarian
[18] = system: BT-549 breast

| Compound | growth [1] | growth [2] | growth [3] | growth [4] | growth [5] | growth [6] | growth [7] | growth [8] | growth [9] | growth [10] | growth [11] | growth [12] | growth [13] | growth [14] | growth [15] | growth [16] | growth [17] | growth [18] [%] |
| --- | --- | --- | --- | --- | --- | --- | --- | --- | --- | --- | --- | --- | --- | --- | --- | --- | --- | --- |
| CC(=O)Nc1ccc(S(=O)(=O)n2ccc(-c3ccc4c(c3)CCC(C)(C)O4)n2)cc1 | 56.4% | 43.7% | 69.4% | 96.3% | 46.2% | 68% | 74.4% | 102% | 56.9% | 31.1% | 67.3% | 82.5% | 66.2% | 29.9% | 83.3% | 67.4% | – | – |
| Cc1ccc(Nc2nnc(-c3ccc(Cl)cc3)o2)c(C)c1 | 53% | 89.6% | 95% | 99% | 82.1% | 87.2% | 82.4% | 87.9% | 45.6% | 75.6% | 6.82% (active) | 56.5% | 56.9% | 83.9% | 84.8% | 65.7% | – | – |
| O=[N+]([O-])c1ccc(/C=C/C2(CCl)OCCO2)cc1 | 1.55% (active) | 68.5% | 82.4% | 111% | 102% | – | 112% | 109% | 98.8% | 95.1% | – | 86.5% | 106% | 61.3% | 98.5% | 104% | 103% | – |
| CC1CN(c2oc(-c3ccccc3)nc2C#N)CC(C)O1 (stereo unspecified) | 102% | 104% | 102% | 102% | 99.4% | 97.7% | 116% | 102% | 107% | 94.7% | 103% | 104% | 77.1% | 104% | 110% | 103% | – | 99.4 |
| O=C(O)C1CCCCN1c1nc(Cl)nc(Cl)n1 (stereo unspecified) | 118% | 109% | 99.3% | 105% | – | 106% | 108% | 103% | 101% | 99% | – | 101% | 100% | 111% | 101% | 111% | 99.9% | 103 |
| Cc1ccc2nc(-c3cc4c([nH]c5ccccc54)c(-c4ccc(F)c(F)c4)n3)[nH]c2c1 | -18.8% (active) | 47.4% | 78.3% | 113% | 69% | – | 96.7% | 108% | 83% | 77.8% | 91.3% | 101% | 51.8% | 15.2% | 88.6% | 72.4% | 109% | 83.7 |
| Cc1ccc(S(=O)(=O)NC(=O)n2cc(-c3ccncc3)c(-c3ccc(Cl)c(O)c3)n2)cc1 | 83.3% | 99.9% | 99% | 114% | – | 112% | 146% | 107% | 104% | 108% | 82.2% | 131% | 124% | 96% | – | 118% | 101% | 106 |
| COc1ccc2[nH]c(=O)c3c4ccccc4cn3c2c1 | -27.2% (active) | -59.6% (active) | 24.4% | 31.4% | 49.1% | 16.8% | – | – | 24.8% | 44.6% | -23.3% (active) | 13.3% | – | -28.9% (active) | 31.3% | 10.4% | 32.8% | 37.9 |
| ClC(Cl)c1nc(-c2cccnc2)n2nc(-c3ccccc3)cc2n1 | 13.4% | 33.2% | 27.7% | 7.66% (active) | 9.31% (active) | 13.9% | -47.5% (active) | 51.6% | -11.2% (active) | 50.2% | 0.991% (active) | 0.424% (active) | 50.6% | 0.678% (active) | -68.7% (active) | 2.3% (active) | – | 68.4 |
| COc1ccc(CN2CCc3c(Sc4ccccc4)nc(N)nc3C2=O)c(OC)c1 | 43.3% | -6.07% (active) | 44.8% | 82.3% | 44.3% | – | 57.1% | 74.3% | 49.7% | 33.9% | 60.6% | 81.2% | 43.7% | 42.7% | 86.2% | 84.9% | 82.2% | 23.4 |
| COc1cc(/C=C/c2cc(/C=C/c3ccc(O)c(OC)c3)n(C(N)=O)n2)ccc1O | -3.77% (active) | -44% (active) | -6.69% (active) | -30.7% (active) | -6.24% (active) | 1.18% (active) | -72.7% (active) | -11.3% (active) | 7.68% (active) | -7.56% (active) | -46% (active) | 0.998% (active) | -16.4% (active) | -39.2% (active) | 7.85% (active) | 3.47% (active) | – | – |
| CN(C)CCOC(=O)Nc1ccccc1Cl | 104% | 93.1% | 109% | 121% | – | 106% | 121% | 115% | 105% | 112% | 105% | 109% | 103% | 103% | 111% | 112% | 115% | 99.3 |
| COc1ccc(C(=O)n2nc(/C=C/c3ccc(O)c(OC)c3)cc2/C=C/c2ccc(O)c(OC)c2)cc1 | -9.23% (active) | -27.3% (active) | -5.24% (active) | -18.8% (active) | -7.85% (active) | 12.8% | 1.05% (active) | 0.538% (active) | 26% | -4.93% (active) | -22.5% (active) | – | -3.07% (active) | -0.661% (active) | 16.4% | 6.33% (active) | – | – |
| Cc1ccc(S(=O)(=O)n2cc(C(=O)C(=O)N3CCOCC3)c3ccccc32)cc1 | 77.8% | 59.6% | 91.5% | 85.7% | 89.1% | – | 91.4% | 101% | 75.1% | 74.8% | 104% | – | 99.4% | 87.1% | 99.6% | 98.7% | 97.9% | 87.5 |
| COc1ccc(S(=O)(=O)n2ccc(-c3ccc4c(c3)CCC(C)(C)O4)n2)cc1OC | 60.2% | 59% | 74.6% | 105% | 46% | 84.3% | 70.9% | 91.5% | 56.5% | 43.7% | 79.6% | 79.9% | 64.3% | 61.5% | 78.9% | 71.4% | – | – |
| COC(=O)c1cc2cc(-c3ccc(OC)cc3)cnc2[nH]1 | 10.7% | -5.41% (active) | 8.62% (active) | 44.9% | 30.2% | – | -55.7% (active) | 33.8% | -35.6% (active) | 34.1% | -23.7% (active) | 18.6% | – | 13.8% | 51.1% | 11.4% | 1.35% (active) | 18.6 |
| COc1ccc(-c2cn(-c3cccc(C(=O)/C=C/c4cc(OC)c(OC)c(OC)c4)c3)c(=O)[nH]2)cc1OC | 6.01% (active) | 6.95% (active) | 64.9% | 93.6% | 85.7% | – | 98.2% | 87.9% | 90.7% | – | 83.2% | 94.5% | 53.3% | 63.6% | 103% | 70.9% | 82.7% | 85 |
| COc1ccc2c(c1)[nH]c(=O)c1c3cc(OC)ccc3cn21 | 20.4% | -63.2% (active) | 4.9% (active) | 25.9% | 46.1% | 16.8% | – | – | 21.5% | 13.6% | -9.37% (active) | -2.37% (active) | 14.1% | -89% (active) | 32.1% | -13.1% (active) | 42.4% | 36.8 |
| C=C1CCC2C3(C)COC(c4ccc(N(C)C)cc4)OC3CCC2(C)C1C/C=C1/C(=O)OCC1O (stereo unspecified) | 21.9% | -52.9% (active) | 47.5% | 96.3% | 68.3% | 39.3% | – | – | 65.1% | 52.1% | 7.31% (active) | 26% | 29.5% | 21.6% | 112% | 54.6% | 84% | 46.4 |
